FMDV inh = High Throughput Screening for Foot and Mouth Disease Virus Antivirals. Potency, µM (doses to about 57.9 µM), inactives show at the highest dose activity change, negative = inhibition, usual class: inhibitors. hit rate 1.2% among 410,000. FMDV antiviral cell-based qHTS; calls by dose curve; tested in HEK293T cells; note: read-out not given here; potency is the fitted concentration of half-maximal effect; nearly all actives have a fitted effect of over 45% in size
MARV entry inh = qHTS for inhibitors of binding or entry into cells for Marburg Virus | Marburg virus pseudotyped entry inhibition, cell reporter | Potency, µM (doses to about 37.8 µM), for inactives: at the top dose activity change, negative = inhibition, hits mostly inhibitors | hit rate 1.8% among 300,000 | AID 540276, 2011; calls by dose curve; tested in HEK293 cells; note: potency is the fitted concentration of half-maximal effect
HCMV antiviral = qHTS Assay for inhibitors of the human cytomegalovirus (HCMV); HFF cells, HCMV-luciferase reporter, 72 h; hits give low values; activity change, negative = inhibition, % at 57.5 µM; hit rate 4.5% among 410,000; in the data active = activity change below about -60%; inconclusive = no clear call, values can overlap the other calls; inactive = above about -39%
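Screen run at 2 compound doses on HFFs infected with reporter HCMV, MOI 1 PFU/cell. Luciferase activity from cell lysates at 72 h post infection gave inhibition relative to buffer-only and Salinomycin wells.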
Lassa entry inh = qHTS for Inhibitors of binding or entry into cells for Lassa Virus | Lassa virus pseudotype entry inhibition, cell reporter | Potency, µM (titrated, usually from 37.9 µM), inactives show at the highest dose activity change, negative = inhibition, usual class: inhibitors | AID 540256, 2011 | hit rate 1.2% among 300,000; calls by dose curve; tested in HEK293 cells; note: potency is the fitted concentration of half-maximal effect; nearly all actives have a fitted effect of over 50% in size
HCV inhibitor = qHTS Assay for Inhibitors of Hepatitis C Virus (HCV) | Huh7.5.1 HCVcc-Cre infection, luciferase reporter, 44 h | Potency, µM (highest dose often 41.8 µM), without a hit: top-dose activity change, negative = inhibition, usual class: inhibitors | hit rate 3.4% among 340,000 | AID 651820, 2012; active = well fitted inhibition curve with a large enough effect; inconclusive = small, poorly fitted or top-dose-only effect, or another doubt; inactive = no such curve, though single readings can be large or run the other way; note: potency is the fitted concentration of half-maximal effect
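HCVcc-Cre virus at an moi near 0.5 was added right after compound to cells cultured 4 h from seeding (1,000 cells/well). Luciferase activity was determined 44 h later, 15 min after substrate addition at RT.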
* hit, by the source's call; u = inconclusive; x = not tested or not shown; [ ] = another dose, or the depositor's remark. This is a sample that favours compounds with a hit; in the whole collection about 7.9% have one here. % is set by controls: 0 for no effect and ±100 for the full control effect.

SMILES	FMDV inh	MARV entry inh	HCMV antiviral	Lassa entry inh	HCV inhibitor
CCCOc1ccc(F)cc1-c1cc(C(=O)NCc2cccs2)[nH]n1	-5.1%	x	34.3	x	x
COc1ccc(Nc2nc(-c3cccs3)cs2)c(OC)c1	48.6%	11.2%	156.2	26.7%	10µM*
O=C1c2oc3ccc(F)cc3c(=O)c2C(c2cccc([N+](=O)[O-])c2)N1CCCN1CCOCC1 (centres undefined)	4.4%	u	1.0	-26.0%[46.1 µM]	x
O=C(Nc1cc(Cl)ccc1N1CCOCC1)c1ccc(Br)o1	-5.2%	-20.9%	x	0.5%	5.3%
CCN(c1cccc(C(F)(F)F)c1)S(=O)(=O)c1ccc2c(c1)CCN2C(C)=O	u	u	-33.6	17.8µM*	u
Cc1cn(CC(=O)NCCCn2ccnc2)c(=O)[nH]c1=O	-11.8%	x	0.1	x	3.5%
CCOC(=O)[C@@H]1[C@H]2COc3ccc(Br)cc3[C@H]2N2C(=O)N(c3ccc(C(F)(F)F)cc3)C(=O)[C@]12C	-15.7%	x	-75.8*	x	-25.9%
Cc1cc(C)c(NC(=S)N2CCN(c3ccc([N+](=O)[O-])cn3)CC2)cc1C	0.0%	x	-14.7	x	-27.7%
Cc1ccc(C)c(N2CCN(CCCNC(=O)Cn3c(-c4cccs4)cc4ccccc43)CC2)c1	0.0%	x	u	u	x
Cc1cc(C(=O)CN2C(=O)c3ccccc3C2=O)c(C)n1Cc1cccs1	-7.2%	6.51µM*	-27.3	-48.2%[14.3 µM]	-17.8%
CCCn1c(SCc2ccc(Cl)cc2)nc2c1c(=O)[nH]c(=O)n2C	u	-16.3%[46.1 µM]	u	15.8µM*	-17.3%
COc1ccc(C(=O)NCC(c2cccnc2)N2CCN(c3ccccc3OC)CC2)cc1 (centres undefined)	u	x	-28.5	-25.5%[46.1 µM]	x
NC1=NC(=Nc2ccc(Cl)cc2)c2ccccc21	30.9%	20.6%	-4.6	-7.2%	5.3%
Cn1c(=O)c2[nH]c(-c3ccc(S(=O)(=O)O)cc3)nc2n(C)c1=O	-25.1%	u	-4.9	u	9.0%
CC(C)(C)c1ccc(C(=O)CCCSC2=C(C#N)C(c3ccco3)C3=C(CCCC3=O)N2)cc1 (centres undefined)	-3.3%	u	u	u	6.31µM*
CC(C)CN(C(=O)COC(=O)CSc1ccccc1F)c1c(N)n(Cc2ccccc2)c(=O)[nH]c1=O	-17.7%	u	3.7	0.8%	6.9%
Cc1cccc(NC2=Nc3ccccc3N3C2=Nc2c(c(C)nn2-c2ccccc2)C3c2ccc(O)c(O)c2)c1 (centres undefined)	-21.7%	-26.7%	-97.1*	u	u
O=C(O)Cc1sc(Nc2ccccc2Cl)nc1-c1ccccc1	32.5%	28.0%[46.1 µM]	-61.0*	u	x
CCCCCCc1cc2cc(C(=O)OCC)c(=O)oc2cc1O	-17.2%	x	-3.6	x	-8.3%
Cc1nn(Cc2ccccc2)c(C)c1NC(=O)CSc1nc2sc3c(c2c(=O)n1C)CCC3	u	6.5%	x	5.6%	22.4µM*
COc1ccc(N2CCOCC2)c(NC(=O)c2ccc(Br)o2)c1	u	u	-81.3*	-3.7%	x
CCn1c2ccc(F)cc2c2nc3ccccc3nc21	-8.7%	-19.5%[46.1 µM]	-20.4	-4.2%[46.1 µM]	u
COc1ccc(NS(=O)(=O)c2ccc(N3CCOCC3)c(NC(=O)c3ccc(F)cc3)c2)cc1	72.1%	3.55µM*	-33.4	u	u
N[C@@H](Cc1cc(O)c(O)cc1O)C(=O)O	x	3.97µM*	x	x	x
COC(=O)c1[nH]c2ccccc2c1NC(=O)CN1CCN(c2cccc(OC)c2)C(C)C1 (centres undefined)	u	u	-103.5*	-14.0%	u
SMILES	FMDV inh	MARV entry inh	HCMV antiviral	Lassa entry inh	HCV inhibitor
COc1cc(C(=S)N2CCCC2)ccc1OS(=O)(=O)c1ccc(NC(C)=O)cc1	20µM*	-24.4%	-36.2	16.4µM*	10µM*
CC1CCn2c(nc3cc(C(=O)NCc4ccc(F)cc4)ccc32)C1 (centres undefined)	3.5%	x	-38.4	-2.8%[46.1 µM]	x
O=[N+]([O-])c1ccc(N2CCN(Cc3ccccc3)CC2)c2c1no[n+]2[O-]	28.2µM*	x	53.1	x	x
O=c1c2c3nc4ccccc4nc3n(/N=C/c3ccccn3)c2ncn1-c1ccccc1	u	5.62µM*	-26.9	u	-84.7%
O=c1c2ccccc2nc(/C=C/c2ccc(Br)cc2)n1CCO	-21.6%	u	-37.5	u	-10.0%
NS(=O)(=O)c1ccc(CNC(=O)/C=C/c2cccc(Cl)c2)cc1	-16.8%	26.6%	5.3	1.0%	1.6%
Oc1ccc[n+](CCCCC[n+]2cccc(O)c2)c1	-14.4%	1.1%	-12.6	x	9.6%
Cn1c(=O)c2[nH]c(C=Cc3ccc4c(c3)OCO4)nc2n(C)c1=O	-6.6%	1.4%	-15.9	14.0%	14.8%
N[C@@H](Cc1cc(I)c(O)c(I)c1)C(=O)O	-18.6%	-1.5%	12.2	16.2%	1.9%[8.37 µM]
O=C(CO/N=C/c1ccccc1)N1c2ccccc2Oc2ccccc21	-17.3%	u	-98.9*	5.2%	-13.9%
CC1(C)N=C(N)N=C(N)N1c1ccc(Oc2ccc(Cl)cc2)c(Cl)c1	-23.6%	u	-99.5*	u	u
COc1cc(/C=C2\SC(=O)NC2=O)ccc1Oc1ccc([N+](=O)[O-])cn1	-17.8%	6.7%[46.1 µM]	-60.2*	-0.6%	6.3%
CCN(Cc1ccncc1)Cc1ccc2c(c1)CN(C(=O)c1ccc(C#CC(C)(C)O)o1)CCO2	-10.8%	x	x	x	x
CCCCCCc1cc2cc(C(=O)Nc3cccc(OC)c3)c(=O)oc2cc1O	u	u	-87.9*	u	u
CCOC(=O)Nc1ccc2c(c1)N(C(=O)CCN(CC)CC)c1ccccc1S2=O (centres undefined)	-11.0%	u	51.4	17.8µM*	-4.4%
CC(C)C(C)(C#N)NC(=O)CSc1nc2scc(-c3ccco3)c2c(=O)n1-c1ccccc1 (centres undefined)	-7.3%	-11.6%	-17.0	-20.0%	u
Cc1nn(-c2ccccc2)c(C)c1C(=O)OCc1ccc(C#N)cc1	-16.7%	x	-1.4	x	12.6µM*
COc1ccccc1CN1CCOc2ccc(CN3CCC(Oc4cccnc4)CC3)cc2C1	-10.5%	x	x	x	x
CCN(C(=O)CN1CCC(C(=O)OC)CC1)c1c(N)n(Cc2ccccc2)c(=O)[nH]c1=O	-19.5%	x	56.0	x	11.2%
C[C@]12CCC3C(CC[C@H]4C[C@@H](O)CC[C@]34C)C1C[C@@H](O)[C@]2(C)O (some centres undefined)	-17.7%	-4.4%[46.1 µM]	3.2	12.0%[46.1 µM]	2.3%
C[C@]12CCC3C(CC[C@H]4CCCC[C@]34C)C1CC[C@@]2(O)CNCCO (some centres undefined)	-17.2%	1.5%	-1.0	u	10µM*

Bioassay records deposited in PubChem by National Center for Advancing Translational Sciences (NCATS).
